# Data published in PubChem BioAssay (EPA / NIEHS).
# Activity calls are given as the source filed them. The calls were made as follows: active = hit-call score of the fitted dose curve at least 0.9, where 1 is the maximum; inactive = score below 0.9.
# What was measured:
# [1] = APR_HepG2_CellLoss_72hr: Apredica 72-hour HepG2 Assay for Cell Loss (AID 2282915); details: high-content imaging
# Method in brief: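 HepG2 cells exposed 72 h to compound at 0.39–200 uM (10 concentrations, duplicate) in 0.5% DMSO. Fixed with 3.7% formaldehyde and Hoechst 33342-stained. Imaged at 20x; nuclear count gives cell number, fitted bidirectionally versus DMSO.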
# [2] = APR_HepG2_P-H2AX_72hr: Apredica 72-hour HepG2 Assay for H2AX Phosphorylation (AID 2282916); details: imaging, actives raise or lower the signal;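 also: phospho-histone H2A.x immunostain intensity per cell marking DNA damage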
# Method in brief: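 Human hepatoma HepG2 cells are dosed across ten concentrations (0.39 to 200 uM, 0.5% v/v DMSO) and incubated 72 hr. Phospho-histone H2A.x is then detected by antibody staining alongside c-Jun and Hoechst, and quantified by automated fluorescence imaging.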
# [3] = APR_HepG2_MitoMembPot_72hr: Apredica 72-hour HepG2 Assay for Mitochondrial Membrane Potential (AID 2282917); details: imaging, actives raise or lower the signal
# Method in brief: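 HepG2 cells dosed 72 hr with compound at 0.39–200 uM in duplicate, 0.5% v/v DMSO final. Mitochondria stained with 250 nM MitoTracker Red CMXRos for 30 min before formaldehyde fixation, imaged by high-content fluorescence; bidirectional fit versus DMSO.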
# [4] = APR_HepG2_MitoticArrest_72hr: Apredica 72-hour HepG2 Assay for Mitotic Arrest (AID 2282918); details: high-content imaging, actives raise or lower the signal
# Method in brief: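 HepG2 cells treated 72 h at 0.39–200 uM, 0.5% DMSO final; formaldehyde-fixed, stained with Hoechst 33342 and phospho-histone H3 antibody, imaged by high-content fluorescence; bidirectional fit versus DMSO.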
# [5] = APR_HepG2_MicrotubuleCSK_72hr: Apredica 72-hour HepG2 Assay for Microtubule CSK Stabilty (AID 2282919); details: HepG2 microtubule cytoskeleton, high-content imaging, actives raise or lower the signal
# Method in brief: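 HepG2, 72 hr cmpd exposure, 0.39–200 uM (10 pts, duplicate), 0.5% DMSO. 3.7% formaldehyde fix, 0.5% Triton perm, anti-alpha-tubulin/Cy5 plus Hoechst. HCS fluorescence intensity; bidirectional fit vs DMSO baseline; taxol as positive control.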
# [6] = APR_HepG2_P-H2AX_24hr: Apredica 24-hour HepG2 Assay for H2AX Phosphorylation (AID 2282920); details: high-content imaging, actives raise or lower the signal
# Method in brief: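 HepG2 cells dosed 24 h at 0.39–200 uM (10 points, duplicate, 0.5% DMSO final). Formaldehyde-fixed and permeabilized, then immunostained for phospho-H2A.x with Hoechst. Fluorescence quantified by high-content imaging, fitted bidirectionally versus DMSO.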
# [7] = APR_HepG2_StressKinase_72hr: Apredica 72-hour HepG2 Assay for Stress Kinase (AID 2282921); details: HepG2 stress kinase (phospho-c-Jun) imaging, actives raise or lower the signal
# Method in brief: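 After a 72 h compound treatment spanning 0.39 to 200 uM, formaldehyde-fixed cells are labelled for phosphorylated c-Jun and nuclei, imaged by automated fluorescence microscopy, and activity is fitted in both directions relative to DMSO controls.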
# [8] = APR_HepG2_StressKinase_24hr: Apredica 24-hour HepG2 Assay for Stress Kinase (AID 2282922); details: HepG2 stress kinase (phospho-c-Jun) imaging, actives raise or lower the signal
# Method in brief: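 Read-out: phospho-c-Jun immunofluorescence (Cy3 secondary) quantified by high-content imaging at 20x, nuclei defined by Hoechst 33342. Human HepG2 liver cells dosed 24 hr, 0.39–200 uM, DMSO 0.5% v/v; gain or loss of signal fitted relative to DMSO.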
# [9] = APR_HepG2_p53Act_72hr: Apredica 72-hour HepG2 Assay for p53 Activation (AID 2282923); details: high-content imaging, actives raise or lower the signal;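 also: average cellular p53 protein immunofluorescence intensity in HepG2 cells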
# Method in brief: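 Imaging-based endpoint: after 72 hr compound exposure (up to 200 uM, 0.5% DMSO), fixed and permeabilized monolayers were labelled with anti-p53 antibody and imaged; signal change in either direction was fitted relative to DMSO controls.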
# [10] = APR_HepG2_NuclearSize_72hr: Apredica 72-hour HepG2 Assay for Nuclear Size (AID 2282925); details: high-content imaging, actives raise or lower the signal
# Method in brief: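 Read-out: nuclear diameter from Hoechst 33342 images (ArrayScan, 20x, six fields/well), via cell-cycle image analysis. HepG2 were dosed 0.39–200 uM for 72 hr in 0.5% DMSO. Bidirectional fit relative to DMSO.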
# [11] = ATG_CRE_CIS: Attagene CIS-FACTORIAL HepG2 Assay for human cAMP Responsive Element (CRE) binding protein 3 (AID 2282926); details: HepG2 CRE cis-reporter, Attagene multiplexed mRNA; actives raise or lower the signal
# Method in brief: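 Induced reporter mRNA from a CRE cis element, measured in HepG2 among many multiplexed units at 24 h. Detection used RT-PCR plus capillary electrophoresis of fluorescent fragments; DMSO served as negative control.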
# [12] = target: CCAAT/enhancer-binding protein beta (Homo sapiens) (UniProt P17676); assay: ATG_C_EBP_CIS: Attagene CIS-FACTORIAL HepG2 Assay for human CCAAT/Enhancer Binding Protein (C/EBP) beta (AID 2282927); details: HepG2 Attagene cis-factorial transcription factor reporter; actives raise or lower the signal
# Sequence of CCAAT/enhancer-binding protein beta (Homo sapiens) (P17676 whole entry, looked up): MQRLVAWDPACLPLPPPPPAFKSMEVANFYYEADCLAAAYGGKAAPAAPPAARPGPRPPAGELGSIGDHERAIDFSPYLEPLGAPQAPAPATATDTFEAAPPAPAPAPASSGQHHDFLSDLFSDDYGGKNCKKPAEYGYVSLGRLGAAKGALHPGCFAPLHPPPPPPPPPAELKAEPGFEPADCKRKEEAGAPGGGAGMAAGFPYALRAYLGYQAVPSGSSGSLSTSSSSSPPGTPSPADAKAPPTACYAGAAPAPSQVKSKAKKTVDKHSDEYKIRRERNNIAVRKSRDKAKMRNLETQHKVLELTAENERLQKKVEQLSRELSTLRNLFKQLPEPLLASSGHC
# Method in brief: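 HepG2 transiently transfected with multiplexed reporter units under cis-regulatory promoters reporting endogenous C/EBPb activity. After 24 h exposure, reporter mRNA assayed by RT-PCR, fluorescent labelling, HpaI digestion and capillary electrophoresis; bidirectional fitting versus DMSO.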
# [13] = ATG_CMV_CIS: Attagene CIS-FACTORIAL HepG2 Assay for human CMV (Internal Marker) (AID 2282928); details: HepG2 CMV promoter reporter, transcription factor profiling; actives raise or lower the signal;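 also: endpoint acts as a background internal control marker rather than a target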
# Method in brief: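 Reporter transcripts from transfected HepG2 cells are isolated after 24 h of chemical dosing, reverse-transcribed and amplified. Fragments labeled with 6-FAM are cut with HpaI and quantified by capillary electrophoresis; DMSO defines baseline.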
# [14] = ATG_DR4_LXR_CIS: Attagene CIS-FACTORIAL HepG2 Assay for human Liver X Receptor (LXR), DR4 submotif (AID 2282929); details: HepG2 Attagene DR4 cis-reporter, mRNA transcription; actives raise or lower the signal
# Method in brief: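 Endogenous factor activity at a DR4 cis-element is read as reporter mRNA in transiently transfected HepG2 cells. Exposure lasts 24 h; transcripts are amplified, fluorescently labelled and sized by capillary electrophoresis, with DMSO as baseline.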
# [15] = target: Aryl hydrocarbon receptor (Homo sapiens) (UniProt P35869); assay: ATG_Ahr_CIS: Attagene CIS-FACTORIAL HepG2 Assay for human Aryl Hydrocarbon Receptor (Ahr) (AID 2282930); details: HepG2 AhR cis-factorial reporter transcription; actives raise or lower the signal
# Sequence of Aryl hydrocarbon receptor (Homo sapiens) (P35869 whole entry, looked up): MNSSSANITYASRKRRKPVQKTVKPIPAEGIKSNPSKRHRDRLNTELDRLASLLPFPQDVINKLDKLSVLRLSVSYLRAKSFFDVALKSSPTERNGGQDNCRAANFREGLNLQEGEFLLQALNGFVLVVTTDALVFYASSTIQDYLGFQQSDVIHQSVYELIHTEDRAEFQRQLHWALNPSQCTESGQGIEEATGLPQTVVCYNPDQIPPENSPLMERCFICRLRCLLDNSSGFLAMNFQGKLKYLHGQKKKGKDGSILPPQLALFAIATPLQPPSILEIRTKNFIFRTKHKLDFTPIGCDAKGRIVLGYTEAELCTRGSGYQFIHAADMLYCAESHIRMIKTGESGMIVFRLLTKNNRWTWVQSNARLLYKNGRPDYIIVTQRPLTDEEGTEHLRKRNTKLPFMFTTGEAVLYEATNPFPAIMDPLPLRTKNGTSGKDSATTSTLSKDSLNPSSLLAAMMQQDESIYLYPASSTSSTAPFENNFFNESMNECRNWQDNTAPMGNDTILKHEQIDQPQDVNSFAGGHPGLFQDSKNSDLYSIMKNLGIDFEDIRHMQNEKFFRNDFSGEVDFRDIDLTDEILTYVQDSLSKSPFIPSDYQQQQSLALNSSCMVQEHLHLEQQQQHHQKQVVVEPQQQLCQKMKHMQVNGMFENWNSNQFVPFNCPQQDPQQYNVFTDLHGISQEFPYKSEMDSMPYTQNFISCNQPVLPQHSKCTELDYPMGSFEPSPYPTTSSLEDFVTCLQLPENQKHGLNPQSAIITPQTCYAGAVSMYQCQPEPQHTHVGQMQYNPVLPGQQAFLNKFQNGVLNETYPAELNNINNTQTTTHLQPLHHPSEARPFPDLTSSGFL
# Method in brief: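 HepG2 cells transiently transfected with cis-element-driven multiplexed reporter units; endogenous AhR activity read as reporter mRNA 24 h after dosing, via RT-PCR, 6-FAM labelling, HpaI digestion and capillary electrophoresis. Bidirectional fit relative to DMSO.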
# [16] = ATG_AP_1_CIS: Attagene CIS-FACTORIAL HepG2 Assay for human Activator Protein 1 (AP-1) (AID 2282931); details: HepG2 Attagene cis-factorial AP-1 reporter mRNA; actives raise or lower the signal
# Method in brief: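 Fluorescence of labelled PCR fragments separated by capillary electrophoresis gives reporter mRNA levels. HepG2 with transfected cis-regulated reporter units, 24 h exposure; DMSO serves as baseline for bidirectional curve fits.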
# [17] = ATG_AP_2_CIS: Attagene CIS-FACTORIAL HepG2 Assay for human Activator Protein 2 (AP-2) (AID 2282932); details: HepG2 AP-2 cis-reporter, Attagene transcription factor profiling; actives raise or lower the signal
# Method in brief: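 Liver-derived HepG2 line, cis-reporter system measuring endogenous factors; 24 h dosing; reporter mRNA detected by fluorescent RT-PCR and capillary electrophoresis.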
# [18] = ATG_BRE_CIS: Attagene CIS-FACTORIAL HepG2 Assay for human Bone Morphogenetic Protein (BMP) Response Element (BRE) (AID 2282933); details: HepG2 BMP response element reporter, Attagene transcription factor profiling; actives raise or lower the signal
# Method in brief: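 Gain- or loss-of-signal was derived by bidirectional fitting against DMSO controls. The signal came from reporter mRNA, measured by RT-PCR and capillary electrophoresis, in HepG2 cells transiently carrying multiple reporter units and dosed for 24 h.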
# [19] = APR_HepG2_MitoMass_72hr: Apredica 72-hour HepG2 Assay for Mitochondrial Mass (AID 2282924); details: high-content imaging, actives raise or lower the signal;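 also: MitoTracker Red CMXRos stain intensity per cell imaged as mitochondrial mass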
# Method in brief: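 Read-out: MitoTracker Red fluorescence intensity from automated imaging (20x, six fields per well) in human HepG2 liver cells. Dosing ran 72 hr, 0.39–200 uM, 0.5% DMSO; bidirectional curve fitting versus DMSO baseline.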
# [20] = target: Retinoic acid receptor alpha (Homo sapiens) (UniProt P10276); assay: ATG_DR5_RAR_CIS: Attagene CIS-FACTORIAL HepG2 Assay for human Retinoic Acid Receptor Alpha (RARE), DR5 submotif (AID 2282934); details: HepG2 Attagene cis-factorial RARE DR5 reporter, mRNA; actives raise or lower the signal
# Sequence of Retinoic acid receptor alpha (Homo sapiens) (P10276 whole entry, looked up): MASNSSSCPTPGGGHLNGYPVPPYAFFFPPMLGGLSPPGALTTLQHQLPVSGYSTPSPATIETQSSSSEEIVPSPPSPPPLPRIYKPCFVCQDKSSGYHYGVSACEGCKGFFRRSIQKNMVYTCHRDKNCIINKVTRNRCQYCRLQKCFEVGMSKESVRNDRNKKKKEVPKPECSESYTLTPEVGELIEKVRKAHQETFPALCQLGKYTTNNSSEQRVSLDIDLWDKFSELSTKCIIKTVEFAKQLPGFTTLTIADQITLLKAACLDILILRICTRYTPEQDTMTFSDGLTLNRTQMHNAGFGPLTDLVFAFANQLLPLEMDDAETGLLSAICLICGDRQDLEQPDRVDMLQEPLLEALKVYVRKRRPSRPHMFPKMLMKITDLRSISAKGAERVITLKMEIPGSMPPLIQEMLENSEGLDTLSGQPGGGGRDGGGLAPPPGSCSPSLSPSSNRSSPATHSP
# Method in brief: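 HepG2 cells transiently transfected with multiplexed reporter units; DR5 cis-element drives reporter through endogenous transcription factors. After 24 h dosing, reporter mRNA quantified by RT-PCR, fluorescent labeling, HpaI digestion and capillary electrophoresis; bidirectional fitting versus DMSO.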
structure (smiles),measurement,setting,value
Nc1c(Cl)c(Cl)nc(C(=O)O)c1Cl,outcome,[1],inactive
same,outcome,[2],inactive
same,outcome,[3],inactive
same,outcome,[4],inactive
same,outcome,[5],inactive
same,outcome,[6],inactive
same,outcome,[7],inactive
same,outcome,[8],inactive
same,outcome,[9],inactive
same,outcome,[10],inactive
same,outcome,[11],inactive
same,outcome,[12],inactive
same,outcome,[13],inactive
same,outcome,[14],inactive
same,AC50,[15],31.3 µM (active)
same,outcome,[16],inactive
same,outcome,[17],inactive
same,outcome,[18],inactive
CCN(CC)c1nc(C)cc(OP(=S)(OC)OC)n1,outcome,[1],inactive
same,outcome,[2],inactive
same,outcome,[4],inactive
same,outcome,[5],inactive
same,outcome,[6],inactive
same,outcome,[7],inactive
same,outcome,[8],inactive
same,outcome,[9],inactive
same,outcome,[19],inactive
same,outcome,[10],inactive
same,AC50,[11],21.9 µM (active)
same,outcome,[12],inactive
same,outcome,[13],inactive
same,AC50,[14],50 µM (active)
same,AC50,[15],30.7 µM (active)
same,outcome,[16],inactive
same,outcome,[17],inactive
same,outcome,[18],inactive
same,outcome,[20],inactive
COC(=O)N(C(=O)N1CO[C@@]2(C(=O)OC)Cc3cc(Cl)ccc3C2=N1)c1ccc(OC(F)(F)F)cc1,outcome,[1],inactive
same,outcome,[2],inactive
same,outcome,[4],inactive
same,outcome,[5],inactive
same,outcome,[6],inactive
same,outcome,[8],inactive
same,outcome,[9],inactive
same,outcome,[19],inactive
same,outcome,[10],inactive
same,AC50,[11],0.67 µM (active)
same,outcome,[12],inactive
same,outcome,[13],inactive
same,AC50,[14],13.8 µM (active)
same,outcome,[15],inactive
same,AC50,[16],4.67 µM (active)
same,outcome,[17],inactive
same,AC50,[18],2.96 µM (active)
same,outcome,[20],inactive
CCOP(=S)(OCC)Oc1nc(Cl)n(C(C)C)n1,outcome,[1],inactive
same,outcome,[2],inactive
same,outcome,[4],inactive
same,outcome,[5],inactive
same,outcome,[6],inactive
same,outcome,[8],inactive
same,outcome,[9],inactive
same,outcome,[19],inactive
same,outcome,[10],inactive
same,outcome,[11],inactive
same,outcome,[12],inactive
same,outcome,[13],inactive
same,AC50,[14],6.85 µM (active)
same,outcome,[15],inactive
same,outcome,[16],inactive
same,outcome,[17],inactive
same,outcome,[18],inactive
same,outcome,[20],inactive
CC1(C)CON(Cc2ccccc2Cl)C1=O,outcome,[1],inactive
same,outcome,[2],inactive
same,outcome,[4],inactive
same,outcome,[5],inactive
same,outcome,[6],inactive
same,outcome,[7],inactive
same,outcome,[8],inactive
same,outcome,[9],inactive
same,outcome,[19],inactive
same,outcome,[10],inactive
same,outcome,[11],inactive
same,outcome,[12],inactive
same,outcome,[13],inactive
same,outcome,[14],inactive
same,outcome,[15],inactive
same,outcome,[16],inactive
same,outcome,[17],inactive
same,outcome,[18],inactive
same,outcome,[20],inactive
CC(C)N1C(=O)c2ccccc2NS1(=O)=O,outcome,[1],inactive
same,outcome,[2],inactive
same,outcome,[4],inactive
same,outcome,[5],inactive
same,outcome,[6],inactive
same,outcome,[8],inactive
same,outcome,[9],inactive
same,outcome,[10],inactive
same,outcome,[11],inactive
same,outcome,[12],inactive
same,outcome,[13],inactive
same,AC50,[14],62 µM (active)
same,outcome,[15],inactive
same,outcome,[16],inactive
same,outcome,[17],inactive
same,outcome,[18],inactive
same,outcome,[20],inactive
CN/C(=N\[N+](=O)[O-])NCc1cnc(Cl)s1,outcome,[1],inactive
same,outcome,[2],inactive
same,outcome,[4],inactive
same,outcome,[5],inactive
same,outcome,[6],inactive
same,outcome,[8],inactive
same,outcome,[9],inactive
same,outcome,[10],inactive
same,outcome,[11],inactive
same,outcome,[12],inactive
same,outcome,[13],inactive
same,outcome,[14],inactive
same,outcome,[15],inactive
same,outcome,[16],inactive
same,outcome,[17],inactive
same,outcome,[18],inactive
same,outcome,[20],inactive
